Assay results as given in publication PMC4336329 (PLoS ONE, 2015).
Screen size: about 310,000 compounds; about 14,000 (4.5%) showed an effect of 50% or more. The effect is printed as a negative number. The sample holds strong results, similar compounds and a random draw of the others, so the mix is not that of the screen.

The molecules below were run against human ether-à-go-go-related gene (hERG) potassium channel (human, UniProt Q12809) (assay: primary screen, population patch clamp on CHO cells stably expressing hERG; higher = less effect of the substance).
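Note: peak tail current of the secondary pulse compared with the same well before compound.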

human ether-à-go-go-related gene (hERG) potassium channel, sequence (Q12809 whole entry, looked up): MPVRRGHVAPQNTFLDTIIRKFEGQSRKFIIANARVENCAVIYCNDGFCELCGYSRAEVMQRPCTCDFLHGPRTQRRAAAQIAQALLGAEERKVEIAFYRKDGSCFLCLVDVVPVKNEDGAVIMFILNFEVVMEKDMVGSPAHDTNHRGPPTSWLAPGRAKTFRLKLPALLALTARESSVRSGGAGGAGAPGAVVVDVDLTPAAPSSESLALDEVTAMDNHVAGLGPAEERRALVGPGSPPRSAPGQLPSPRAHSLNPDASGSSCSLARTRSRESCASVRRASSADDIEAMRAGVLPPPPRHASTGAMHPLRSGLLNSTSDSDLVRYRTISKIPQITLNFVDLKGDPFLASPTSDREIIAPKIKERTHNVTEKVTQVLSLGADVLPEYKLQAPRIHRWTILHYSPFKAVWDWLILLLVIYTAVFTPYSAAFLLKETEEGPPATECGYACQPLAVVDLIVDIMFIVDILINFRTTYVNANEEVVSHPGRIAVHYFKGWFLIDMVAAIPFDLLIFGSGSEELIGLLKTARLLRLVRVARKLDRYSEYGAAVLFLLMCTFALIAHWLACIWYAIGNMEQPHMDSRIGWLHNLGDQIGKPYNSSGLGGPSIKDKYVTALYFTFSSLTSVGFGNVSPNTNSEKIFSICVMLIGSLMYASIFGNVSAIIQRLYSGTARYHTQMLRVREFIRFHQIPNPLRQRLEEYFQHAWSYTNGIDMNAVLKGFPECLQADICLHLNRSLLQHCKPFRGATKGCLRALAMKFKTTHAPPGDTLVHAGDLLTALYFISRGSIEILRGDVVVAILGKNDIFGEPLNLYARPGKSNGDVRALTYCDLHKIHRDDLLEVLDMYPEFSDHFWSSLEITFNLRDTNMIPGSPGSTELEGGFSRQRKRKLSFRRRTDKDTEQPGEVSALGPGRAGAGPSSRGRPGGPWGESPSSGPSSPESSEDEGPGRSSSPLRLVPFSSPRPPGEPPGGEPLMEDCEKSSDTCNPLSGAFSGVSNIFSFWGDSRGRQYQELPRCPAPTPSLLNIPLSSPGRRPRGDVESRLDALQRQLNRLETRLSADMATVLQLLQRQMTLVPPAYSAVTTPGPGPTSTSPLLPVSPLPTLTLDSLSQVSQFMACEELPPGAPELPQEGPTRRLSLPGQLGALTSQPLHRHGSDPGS

Structure (SMILES) | hERG current change (%, negative = inhibition) at 10uM [%]
O=C(Nc1cccc(C(F)(F)F)c1)C(Sc1ncnc2ccccc12)c1ccccc1 (stereo not shown) | 0.968
O=C(NCc1ccc(F)cc1)N1CCN(C(=O)c2ccccc2)CC1 | -13.5
O=C(c1ccc(CS(=O)c2ccccc2Cl)o1)N1CCCCCC1 (stereo not shown) | 14.5
CC12CN(C(=S)Nc3ccccc3)CC(C)(CN(C(=S)Nc3ccccc3)C1)C2=O | 10.3
Cc1nc(C)c(-c2ccc(SCc3ccc(Cl)cc3)nn2)s1 | -14.7
COc1cc2sc3ccc(C#Cc4ccccn4)cc3c(=O)c2cc1OC | 14.9
COCCCNC(=O)c1ccc2c(=O)n(Cc3ccccc3OC)c(=S)[nH]c2c1 | 6.43
Cc1ccc(C(=O)Nc2cc3c(oc2=O)CCCC3=O)cc1 | -2.47
O=C(COC(=O)c1ccc(Cl)nc1)NC1CCCCCC1 | -5.25
CCCCC1=CC2=CC(=O)C(C)(OC(=O)CC)C(=O)C2=CN1Cc1ccc2c(c1)OCO2 (stereo not shown) | -55.3
CC(=O)Nc1ccc(N2CCN(c3ccc(F)cc3)CC2)cc1 | 18.4
O=C(O)C(=O)O.OC(CNCCc1ccc(Cl)cc1Cl)COc1ccccc1 (stereo not shown) | -25.7
Cl.OC(COc1ccc2c(c1)OCO2)CN1CCN(c2ccc(F)cc2)CC1 (stereo not shown) | -66.1
CC1=C(C(=O)OC(C)C)C(c2cncc(-c3ccc(F)cc3)c2)C(C#N)=C(N)O1 (stereo not shown) | -28.6
CCCCn1c(N)c(N(CCC(C)C)C(=O)c2ccc([N+](=O)[O-])s2)c(=O)[nH]c1=O | -51.1
CCOC(=O)N1CCC(N2Cc3cccc(C(=O)Nc4ccc(OC)c(OC)c4)c3C2=O)CC1 | -9.58
CCCCSCCCNC(=O)CCCN1C(=O)c2ccccc2Sc2ncccc21 | -27.6
O=C(NCc1ccccc1)C1CCCN(S(=O)(=O)c2cccs2)C1 (stereo not shown) | -0.56
CCOC(=O)N1CCC(N(CCCOC)C(=O)Nc2ccc(CC)cc2)CC1 | -48.6
O=S(=O)(NCC1CCCO1)c1ccc(NS(=O)(=O)c2ccc(F)cc2)cc1 (stereo not shown) | 14.6
CC1(C)CC(=O)C=C(NC2=CC3OC(c4ccccc4)OCC3OC2=O)C1 (stereo not shown) | -0.196
Brc1ccccc1-c1nc(-c2ccccc2)no1 | 5.04

Structure (SMILES) | hERG current change (%, negative = inhibition) at 10uM [%]
C=CCn1c(SCC(=O)Nc2cc(C)cc(C)c2)nnc1-c1cnccn1 | -29.6
O.O=C1NC2(O)C(=O)c3ccccc3C2(O)N1 (stereo not shown) | 11
CCOc1ccc(CSC(=N)N)cc1Cl.Cl | -15.2
O=C(NCCCn1ccnc1)c1cc(-c2ccc(Cl)cc2)nc2ccccc12 | -68.8
C=CCCCCCCCCC(=O)N1CCN(c2cc3c(cc2F)c(=O)c(C(=O)O)cn3CC)CC1 | 5.07
O=C(c1cc(-c2ccc(Cl)c(Cl)c2)on1)N1CCOCC1 | -14.1
O=C(CCN1CCN(c2ccccc2F)CC1)Nc1ccc2c(c1)OCO2 | -27.6
CCOC(=O)N1CCC(N2Cc3cccc(C(=O)NCc4ccccc4OC)c3C2=O)CC1 | -71.2
CCN(CC)Cc1ccccc1Sc1ccccc1.O=C(O)/C=C\C(=O)O | -53.3
CCN(c1ccccc1C)S(=O)(=O)c1cc2c3c(c1)CCC(=O)N3CCC2 | -11.2
CCCCCn1nc(C(=O)N(CC(C)C)c2c(N)n(CCCC)c(=O)[nH]c2=O)c2ccccc2c1=O | -76.6
O=C(CSc1nnc(NC(=O)Cc2ccc(F)cc2)s1)NCc1ccco1 | 14.3
c1cc2c(cc1C1=NNC(=NC3CC3)SC1)OCCO2 | 16.8
O=C(c1ccco1)N1CCN(S(=O)(=O)c2ccc3c(c2)OCCO3)CC1 | -0.283
Cc1cc(C)c(OCC(=O)N/N=C/c2ccco2)c(C)c1 | -3.8
CSc1cccc(NC(=S)N(CCC(C)C)C2CCN(C(C)=O)CC2)c1 | -23.3
O=c1cc(CN2CCN(Cc3ccccc3)CC2)c2ccc(O)cc2o1 | -76.8
O=C(CCC1CCCC1)N1CCC(N2CCN(c3ccccc3)CC2)CC1 | -66.6
O=C(Cc1ccccc1[N+](=O)[O-])NC1CCN(Cc2ccccc2)CC1 | -1.68
CN1CCN(C(=S)NC(=O)c2ccccc2Br)CC1 | 11.2
CCOC(=O)c1ccc(S(=O)(=O)N2CCN(C(=O)c3cc(=O)c4ccccc4o3)CC2)cc1 | -38.2
Cn1cnc2c1c(=O)n(Cc1cccc(F)c1)c(=O)n2C | 12

Structure (SMILES) | hERG current change (%, negative = inhibition) at 10uM [%]
COc1ccc(CNCCC(c2ccccc2)c2ccc3c(c2)OCO3)cc1.Cl (stereo not shown) | -75
O=C(c1ccco1)N1CCCC(c2nc3c(nnn3Cc3ccc(Cl)cc3Cl)c(=O)[nH]2)C1 (stereo not shown) | -36.1
CS(=O)(=O)N(CC(=O)NCCSCc1cccc(Cl)c1)c1ccccc1F | -20.2
CCOc1ccccc1NC(=O)C(c1ccccc1)N1CCN(CC(=O)N2CCOCC2)CC1 (stereo not shown) | -76.1
Cc1ccc(C)c2[nH]c(=O)c(CN(CC3CCCO3)C(=O)NC3CCCCC3)cc12 (stereo not shown) | -2.81
Cc1ccc(Nc2nnc(-c3ccc4c(c3)OCO4)o2)c(C)c1 | 19.8
Cc1ccc(C(=O)Nc2cccc(C(=O)O)c2)cc1 | 14.4
CNC(=O)C1CCN(S(=O)(=O)c2c(C)noc2/C=C/c2cccc(C)c2)CC1 | 10.2
CCN(Cc1ccccc1)c1ccc(/C=N/NS(=O)(=O)c2cccc([N+](=O)[O-])c2)cc1 | 10.3
COc1cccc(CNC(=O)CCC2CCCN(C(=O)c3ccoc3)C2)c1 (stereo not shown) | 24.9
Cc1cc2nc3n(c2cc1C)CC1CC(C(=O)NCc2cccc(Br)c2)N(C)C31 (stereo not shown) | -72.5
CCN(CC)CCCN=Cc1c(O)n(-c2c(C)cccc2C)c(=O)c2ccccc12 | -34.2
CCOC(=O)CNC(=S)N(CCCN1CCN(C)CC1)Cc1cccs1 | -43.5
CSc1ccccc1NC(=O)CN(C)C(=O)C1CCN(C(=O)Nc2ccccc2)CC1 | -11.4
O=C1C=C(/C=C/c2ccccc2)C[C@@H](c2ccc(F)cc2)C1 | -59.7
O=C(Nc1ncc2c(n1)CC(c1cccc(Cl)c1)CC2=O)c1ccco1 (stereo not shown) | -39
O=C(CN1CCN(Cc2ccc(F)cc2)CC1)NCCc1ccccc1 | -13.6
Cc1c[n+](CC(=O)c2ccccc2)cs1.[Br-] | 22
Oc1cccc(-n2nnnc2SCc2ccccc2F)c1 | 7.33
COc1ccc(-n2nc(C(=O)c3cccs3)cc(-c3nc4ccccc4[nH]3)c2=N)cc1 | -4.53
Cc1cccc(N(CC(=O)NC2CCCC2)C(=O)c2csnn2)c1C | 19.5
OC1(c2cccs2)CN(c2ccc(Cl)cc2)C2=[N+]1CCCS2.[Br-] (stereo not shown) | -73.6

Structure (SMILES) | hERG current change (%, negative = inhibition) at 10uM [%]
Cc1cc(O)cc2c1C(c1ccc(F)cc1)CC1(CC(C)(C)NC(=S)N1)O2 (stereo not shown) | 14.2
O=C(NCc1cccnc1)c1ccc(COc2ccccc2Cl)cc1 | 4.47
CCCCCCOC(=O)C(C#N)c1nc2ccccc2nc1N1CCN(CC)CC1 (stereo not shown) | -70.2
Cc1cc(OCc2cccc(S(=O)(=O)N3CCOCC3)c2)ccc1Cl | -9.12
COc1cccc(OCC(O)CN2CCN(c3ccc(Cl)cc3)CC2)c1 (stereo not shown) | -71.9
CCOc1ccccc1C1CC(c2cccc(NS(C)(=O)=O)c2)=NN1C(=O)c1ccccc1 (stereo not shown) | -38.1
Cc1ccccc1OCCC(=O)OCC(=O)NCCc1ccccc1 | -0.876
Cc1ccc(C(=O)Nc2c(C)n(C)n(-c3ccccc3)c2=O)cc1S(=O)(=O)N1CCOCC1 | 0.249
Cc1ccc2nc3c(cc(C#N)c(=O)n3-c3nccs3)c(=O)n2c1 | 2.51
O=C1NCCN(Cc2ccoc2)C1CC(=O)N(Cc1ccccc1)CC1CCC1 (stereo not shown) | 8.87
CCN1C(=O)[C@@H]2[C@@H](c3ccc(-c4ccc5c(c4)OCO5)cc3)N3CCCC[C@@]3(C(=O)OC)[C@@H]2C1=O.O=C(O)C(F)(F)F | 21
CCC1=NN(C(=O)Cc2ccccc2)C(O)(c2ccncc2)C1 (stereo not shown) | 28.9
COc1ccc(C2CC(c3ccccc3)Nc3nc(N)nn32)cc1 (stereo not shown) | -25
CCOC(=O)c1cc(S(=O)(=O)NCCc2ccccc2)cn1C | 2.98
CC(C)(OC(=O)c1ccc(F)cc1)c1cc2ccccc2c(=O)o1 | 3.1
Cc1ccccc1-n1nc(C)c2cc(C(=O)NCc3cccnc3)sc21 | -31
COc1cccc(CC(=O)NC2CCCN(Cc3ccccc3F)C2)c1 (stereo not shown) | -5.72
CCOC(=O)C1(P(=O)(c2ccc(Cl)cc2)c2ccc(Cl)cc2)CCC1 | -25.2
Cc1ccccc1N=C1SCCN1C(=O)CN1C(=O)NC2(CCCC2)C1=O | -21.7
